Source: PubChem
Compounds with a hit are over-represented: about 11% of the library has one in this group of screens.
HPGD block = qHTS Assay for Inhibitors of HPGD (15-Hydroxyprostaglandin Dehydrogenase) | 15-hydroxyprostaglandin dehydrogenase [NAD(+)] (Homo sapiens), P15428 | purified HPGD, NADH fluorescence kinetic, PGE2 substrate | Potency, µM, most hits filed as inhibitors | 150,000 tested, 4.3% active | AID 894, 2007
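NADH formation kinetics: reaction with 30 uM PGE2 and 1 mM NAD+ (final), 20 nM enzyme, Tris-HCl pH 8 with Tween 20, after 15 min compound preincubation at room temperature. Fluorescence change, last versus first of five reads.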
ALDH1A1 inh = qHTS Assay for Inhibitors of Aldehyde Dehydrogenase 1 (ALDH1A1) | Potency, µM (titrated, usually from 75.3 µM), usual class: inhibitors | Aldehyde dehydrogenase 1A1 (Homo sapiens), P00352 | 220,000 tested, 7.3% active | Purified ALDH1A1, NADH fluorescence, propionaldehyde substrate
Target sequence (P00352 whole entry, looked up): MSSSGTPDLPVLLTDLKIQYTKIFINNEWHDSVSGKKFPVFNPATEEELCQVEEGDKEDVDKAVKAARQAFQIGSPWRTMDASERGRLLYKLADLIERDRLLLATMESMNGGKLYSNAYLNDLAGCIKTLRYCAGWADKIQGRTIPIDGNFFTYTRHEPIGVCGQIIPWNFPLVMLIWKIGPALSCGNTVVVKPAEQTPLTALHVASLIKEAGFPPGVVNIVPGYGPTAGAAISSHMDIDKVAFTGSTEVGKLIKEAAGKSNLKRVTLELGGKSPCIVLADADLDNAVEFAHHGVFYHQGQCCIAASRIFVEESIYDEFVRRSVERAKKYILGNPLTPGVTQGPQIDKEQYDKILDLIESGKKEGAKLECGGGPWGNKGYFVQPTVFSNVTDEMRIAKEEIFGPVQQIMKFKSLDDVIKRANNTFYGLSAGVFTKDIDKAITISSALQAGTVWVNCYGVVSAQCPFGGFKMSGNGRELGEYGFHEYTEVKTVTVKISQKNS
PNC inhibitor = High Content Assay for Compounds that inhibit the Assembly of the Perinucleolar Compartment | AID 2417, 2010 | PC3M PTB-GFP, PNC prevalence imaging, 16 h; stronger effect = lower value | activity change (PNC), negative = inhibition, % at 10 µM | 140,000 tested, 3.1% active;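 active means readout at or below -70, meaning at least 70% loss of cells showing the perinucleolar compartment, a nuclear body marking cancer cells; inconclusive means readout between -30 and a set limit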
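Read-out is percentage of cells bearing a perinucleolar compartment, from automated 20x imaging of fixed, Hoechst-stained PC3M PTB-GFP cells. Cells were seeded 4 h, then exposed 16 h to compound (23 nl of library stock) in duplicate plates.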
IMPase inh = qHTS Assay for Identifying the Cell-Membrane Permeable IMPase Inhibitors | Inositol monophosphatase 1 (Rattus norvegicus), P97697 | CHO-M1 cells, IP1 accumulation, HTRF TR-FRET ratio | inhibition (IP1 accumulation), % at 46.1 µM | AID 901, 2007 | 120,000 tested, under 10 active; active means well fitted curve in the direction sought with a large enough effect in the signal ratio, not every such curve was filed as active; inconclusive means small, poorly fitted or top-dose-only effect, or a change in a side signal; inactive means no such curve, though single readings can be large or run the other way; the % refers to the signal ratio;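 further: cells stimulated with carbachol in lithium chloride buffer; higher means more IMPase inhibition seen as more IP1 and lower FRET ratio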
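Seeded CHO-M1 cells were dosed with compound at up to 46 uM, stimulated with carbachol for 30 min, then lysed in IP-One detection reagents. Higher IP1 lowers the TR-FRET signal.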
IMPase Li inh = qHTS Assay for Identifying the Cell-Membrane Permeable IMPase Inhibitors: Potentiation with Lithium. CHO-M1 cells, IP1 TR-FRET (IP-One), carbachol + lithium. Potency, µM (series often up to 59.4 µM), usual class: inhibitors. 210,000 tested, 0.35% active. AID 1457, 2008; active means well fitted inhibition curve with a large enough effect; inconclusive means small, poorly fitted or top-dose-only effect; inactive means no such curve, though single readings can be large or run the other way;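 further: IP1 builds up when IMPase is blocked and the TR-FRET signal falls; nearly all actives have a fitted effect of over 50% in size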
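IP1 accumulation measured by competitive TR-FRET in lysed CHO-M1 cells after 30 min compound exposure at 37C, with a small lithium addition to potentiate weak responses. Hill-equation AC50 from ratio and donor-channel data.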
Numbers stand for hits; . = inactive; ? = inconclusive; / = no result shown; [ ] = another dose, or the depositor's remark. Unless noted, the call rests on the fitted dose curve; in most records, active means well fitted inhibition curve with a large enough effect (not every such curve was filed as active); inconclusive means small, poorly fitted or top-dose-only effect, or another doubt; inactive means no such curve, though single readings can be large or run the other way.

SMILES	HPGD block	ALDH1A1 inh	PNC inhibitor	IMPase inh	IMPase Li inh
CC1(C(=O)Nc2ccccc2)Cc2ccccc2C(=O)O1 (configuration not stated)	/	.	/	/	.
CC(=O)OC[C@@H]1O[C@@H](O/N=C2/C[C@@H](O)[C@@H](O)[C@@H]3[C@@H]4C(=O)N(C(C)(C)C)C(=O)[C@H]4CC[C@@H]23)[C@H](OC(C)=O)[C@H](OC(C)=O)[C@@H]1OC(C)=O	/	.[13.5 µM]	/	/	/
Cc1cc2nnc(SCC(=O)NCC3CCCO3)n2c2ccccc12 (configuration not stated)	/	.	/	/	.
CCCCNC(=O)C1CCN(C/C(C)=C/c2ccccc2)CC1	.	?	.	.	.
CC(=O)c1ccccc1[N+](=O)[O-]	.	.	/	/	.
O=C(N=C1SCC(=O)N1c1ccccc1Cl)c1ccccc1	/	?	/	/	.
Cc1ccc(C)c(NC(=O)COc2cccc3c2CCN(Cc2ccccc2)C3=O)c1	.	.	.	.	.
COc1ccc(NC(=O)N2CCN(c3ccc([N+](=O)[O-])cc3)CC2)cc1OC	/	8.9µM	/	/	.
O=C(c1ccco1)N1CCN(c2nc3ccsc3c(=O)s2)CC1	?	13µM	.	.	.
Cc1ccc(C(=O)N2CCSC2=S)cc1	/	.	/	/	.
c1ccc(Cc2nnc3sc(Nc4ccccc4)nn23)cc1	.	.	.	.	.
Cc1ccc(NC(=S)Nn2cnnc2)cc1	/	3.5µM	/	/	.
Cc1ccc(N/N=C/c2ccc3c(c2)OCCO3)cc1Cl	?	13µM	?	.	.
Cc1nc(N(C)C)c2sc(=S)n(C)c2n1	.	.	?	?	.
COc1ccc(C(=O)c2oc3ccccc3c2NC(=O)COc2ccccc2)cc1	/	/	/	.	/
COc1ccccc1NS(=O)(=O)c1cc(NC(=O)Nc2ccccc2)ccc1N1CCCCC1	25.1µM	17.8µM	.	/	.
O=C(CSc1nc2ccccc2s1)NC1CCCc2ccccc21 (configuration not stated)	11.2µM	?	?	.	.
Cc1ccc(Nc2nc(/N=C/NO)n[nH]2)cc1C	/	.	/	/	.
CC(=O)N(C(C)=O)c1c(C#N)c(C)n(-c2ccccc2)c1C(=O)c1ccccc1	.	.	-93	.	.
Cc1noc(C)c1C(=O)N1CCC2(CC1)CN(c1ccccc1)C2	.	.	/	/	.
Cc1ccc2c(c1)Oc1ccc([N+](=O)[O-])cc1C(=O)N2	/	.	/	/	.
CCN(C(=O)COC(=O)c1[nH]c(=O)[nH]c(=O)c1N)c1ccccc1	/	?	/	/	.
COc1cc2c(cc1OC)/C(=C/C#N)NC(C)(C)C2	.	2µM	?	.	.
Cc1ccc(S(=O)(=O)Nc2cc(Cl)c3oc4c(c3c2)C(=O)CC(C)(C)C4)cc1	/	/	/	.	/
Cc1ccc(NC(=O)CNC(=O)c2cccs2)cc1S(=O)(=O)Nc1ccc(Cl)cc1	.	.	-112.8	/	.
SMILES	HPGD block	ALDH1A1 inh	PNC inhibitor	IMPase inh	IMPase Li inh
O=C(CNc1cccc2ccccc12)N/N=C/C=C/c1ccco1	/	?	/	/	.
Cc1ccc(N2CCN(/N=C/c3ccccc3)CC2)cc1	/	.	/	/	.
CCOC(=O)c1c(NC(=O)c2cc(CC(C)C)on2)sc(C(C)=O)c1C	?	?	?	.	.
CCOc1cc(NC(=S)Nc2cccc(OC)c2)c(OCC)cc1NC(=O)C(C)C	.	?	-106.3	.	.
O=C(CCCOc1ccc(Cl)cc1)N1CCOCC1	.	.	.	.	.
CCCCC(=O)Nc1ccc2c(c1)nc1n2CCSC1	32µM	18µM	.	.	.
CCN(CC)C(=O)COc1ccc(-c2nnc(Nc3ccc(OC)c(C(=O)NC)c3)c3ccccc23)cc1	/	25.1µM	/	.	/
O=C(CSc1n[nH]c(-c2ccccc2)n1)Nc1ncccn1	/	.	/	/	.
O=C1CCCCC1c1cccc2ccccc12 (configuration not stated)	.	.	.	/	/
Cc1ccccc1CSCC(=O)NC(=O)NCc1ccco1	.	25.1µM	-95.0	.	.
O=C(CSc1nc2ccccc2c(=O)[nH]1)Nc1ccc(S(=O)(=O)N2CCCC2)cc1	14µM	2.2µM	.	.	.
CCN(CC)C(=O)CSc1nc2ncc(Cl)cc2[nH]1	13µM	?	?	.	.
CCOC(=O)c1c(N)sc(-c2ccccc2)c1C	?	?	.	.	.
Cc1ccc(NC2=C(NCCO)C(=O)c3ccccc3C2=O)cc1	.	22.4µM	.	/	.
CCOc1ccc(C(C)=O)cc1CSc1nnc(-c2cccs2)n1CC1CCCO1 (configuration not stated)	.	8.9µM	.	.	.
O=C(CN1CCN(c2ccc(O)cc2)CC1)Nc1cc([N+](=O)[O-])ccc1Cl	.	11µM	.	/	.
Nc1cnn([C@@H]2O[C@H](CO)[C@@H](O)[C@H]2O)c(=O)n1	.	?	/	/	.
CCSCCOC(=O)C1=C(C)NC(=O)NC1c1ccc2c(c1)OCO2 (configuration not stated)	.	14µM	.	.	.
Cc1ccc(S(=O)(=O)Oc2cc(S(=O)(=O)O)cc3cc(S(=O)(=O)O)cc(N)c23)cc1	.	.[13.5 µM]	/	/	.
O=C(CSc1ncnc2c1oc1ccccc12)c1cccs1	.	.	.	?	13µM
O=C(Oc1ccc(N(Cc2cccs2)C2=NS(=O)(=O)c3ccccc32)cc1)c1ccccc1Cl	.	?	?	.	.
C=C(C)CSc1nc(N)c(C#N)c(-c2ccc(C)cc2)c1C#N	14µM	10µM	.	.	.
O=c1c2c(-c3cccs3)csc2[nH]c(=S)n1-c1ccccc1	28µM	22µM	?	?	10µM
Cc1onc(-c2c(F)cccc2Cl)c1C(=O)O/N=C(\N)c1ccc([N+](=O)[O-])o1	/	7.9µM	/	/	/
COc1ccc(N=c2scc(-c3ccc(S(=O)(=O)N4CCOCC4)cc3)n2CCCO)cc1	.	?	-100	.	.
CC(C)(C)c1ccc(S(=O)(=O)NNC(=O)C2CCN(Cc3cccc(F)c3)CC2)cc1	/	2.2µM	/	/	.
Cc1ccc(NCCC(=O)c2cccc([N+](=O)[O-])c2)cc1	.	0.32µM	.	.	.
CCCn1c(C(O)c2ccc3c(c2)OCO3)nc2ccccc21 (configuration not stated)	.	.	-100	.	.
CCOC(=O)CSc1nc2c(sc(=S)n2-c2ccccc2)c(=O)[nH]1	20µM	.	?	/	.
CCCOc1ccc(N2C(=O)CC(SC(=NC)Nc3ccc(F)cc3)C2=O)cc1 (configuration not stated)	.	.	.	.	.
